# Data taken from PubChem BioAssay (NCATS).
# Inconclusive results are not listed. Entries that show only a call come without a potency. The source made the active and inactive calls. Calls come from the whole dose curve; as a rule, active = well fitted curve in the direction sought with a large enough effect; inconclusive = small, poorly fitted or top-dose-only effect, or another doubt; inactive = no such curve, though single readings can be large; an effect the other way counts as inactive or inconclusive.
# Experiment: qHTS for Inhibitors of Plasmodium falciparum (GB4) proliferation (AID 504315); note: nearly all actives have a fitted effect of over 50% in size
# Details: P. falciparum GB4 in erythrocytes, SYBR Green DNA, 72 h; series mostly up to 6.7 µM
# In short: (§1)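 Erythrocytes infected with P. falciparum line (0.3% parasitemia, 2.5% hematocrit final) incubated with compounds 72 h at 37 °C, 5% CO2; SYBR Green lysis buffer added, fluorescence read next day. Normalized to 0.29 uM artemisinin and DMSO.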
row,Structure (SMILES),Potency
1,C[C@]12O[C@@H]1[C@@H](O)C(Br)=C(CO)[C@@H]2O,inactive
2,CCCCCCCc1cc2ccccc2c2c(C(=O)OC)c(C(=O)OC)c(C(=O)OC)n12,inactive
3,C=CC1=C2C=C(C3CC3)N(Cc3ccccc3)C=C2C(=O)C(C)(OC(=O)c2ccco2)C1=O (stereo not given),inactive
4,C=CC[C@@H]1C=CC(ON=CC[C@@H]2C=C[C@@H](OC(C)=O)[C@@H](COC(C)=O)O2)[C@H](CO)O1 (stereo not given in full),inactive
5,O=C(C=Cc1ccccc1)N1CCC[C@H]1CO,inactive
6,CCCNC(=O)OC[C@H]1O[C@H](CCON=C2[C@H]3CCn4c(=O)n(-c5ccccc5)c(=O)n4[C@@H]3[C@H](O)[C@@H]3O[C@H]23)C=C[C@H]1Oc1ccc(OC)cc1,inactive
7,C[C@@H]1C[C@](C)(C(=O)c2ccc3c(c2)OCO3)C=C1c1ccc2c(c1)OCO2,inactive
8,COCCN1C(=S)NC(c2cccc(F)c2)C(C(=O)OC)=C1C (stereo not given),inactive
9,COc1ccc(O[C@H]2C=C[C@@H](c3ccccc3)O[C@H]2COC(=O)CCC(C)=NOC[C@@H](O)COCc2ccco2)cc1,inactive
10,CC(CCN1CCCCc2nc(C)c(C)cc21)=NO[C@H](C)c1cn([C@H](CO)Cc2ccccc2)nn1,inactive
11,CC1(O)C(=O)C=C2C=C3CCCN3C=C2C1=O (stereo not given),inactive
12,CCC(=O)C[C@@H](NC(=O)OC)c1ccc(F)cc1,inactive
13,COC(=O)N[C@@H](C=Cc1ccccc1)C[N+](=O)[O-],inactive
14,CC(=O)C1=CN(CCc2c[nH]c3ccccc23)C(=O)NC1c1ccccc1 (stereo not given),inactive
15,CCOC(=O)NN=C1C[C@@H](O)[C@@H](O)[C@@H]2[C@H]3C(=O)N(C4CCCCC4)C(=O)[C@@H]3CC[C@H]12,inactive
16,COc1ccc2c(c1)[C@H](C=Cc1ccccc1)[C@@H]([C@H](O)CO)O2,inactive
17,CCOC(=O)CCN1C(=O)[C@@H]2[C@H]3[C@H](O)[C@H](O)CC(=NNC(=O)OCc4ccccc4)[C@@H]3CC[C@H]2C1=O,inactive
18,CC(CCC(=O)OC[C@H]1O[C@H](C#Cc2ccccc2)C=C[C@H]1Oc1ccc(C)cc1)=NO[C@@H](C)CN1CCCCc2nc(C)c(C)cc21,inactive
19,COC(=O)N1[C@H]2CC[C@@]3(C)C=C(C)O[C@]1(C)C3c1ccccc12,inactive
20,O=C(NN=C1C[C@@H](O)[C@H](O)[C@H]2[C@@H]3C(=O)N(C[C@@H]4CCCO4)C(=O)[C@@H]3CC[C@H]12)OCc1ccccc1,inactive

row,Structure (SMILES),Potency
1,C=CCN1C(=O)CC[C@@]23C1=NC(C(=O)OC)=C(C(=O)OC)[C@@H]2N(CC=C)c1ccccc13,inactive
2,CC(C)CON=C1C[C@@H](O)[C@@H](O)[C@@H]2[C@H]3C(=O)N(Cc4ccc5c(c4)OCO5)C(=O)[C@@H]3CC[C@@H]12,inactive
3,CC(=O)OC[C@H]1O[C@H](CCON=C(C)CCN2CCCCc3nc(C)c(C)cc32)C=C[C@H]1OC(C)=O,inactive
4,C=CCC(Nc1ccc(OC)cc1)(C(=O)OCC)c1ccccc1 (stereo not given),inactive
5,C=CCN1c2ccccc2[C@]23CCC(=O)N(Cc4ccco4)C2=NC(C(=O)OC)=C(C(=O)OC)[C@H]13,inactive
6,COC(=O)N1C(C)=Cc2ccccc2C1CC(C)=O (stereo not given),inactive
7,COC(=O)CCC(=O)OC1(C)C(=O)C=C2C=C(C3CC3)N(Cc3ccco3)C=C2C1=O (stereo not given),inactive
8,COc1ccc2c(c1)[C@@]1(OCCC=C[C@@H]1C)C(=O)N2Cc1ccc(Br)cc1,inactive
9,C=CCCCN1C=C(C(=O)OCC)C(c2ccccc2)NC1=O (stereo not given),inactive
10,COC(=O)C1=C(C)N(Cc2ccccc2)C(=O)NC1c1cccc(C(F)(F)F)c1 (stereo not given),inactive
11,C#CCCOC(=O)N1C2=NC(C(=O)OC)=C(C(=O)OC)[C@@H]3Nc4ccccc4[C@]23C[C@H]1C(=O)OC,inactive
12,COC(=O)C1=C(C)C(=O)[C@]2(O)c3ccccc3N(C)[C@]12C,inactive
13,CCC(=O)OC1(C)C(=O)C=C2C=C(c3ccsc3)OC=C2C1=O (stereo not given),inactive
14,CC(CCN1CCCc2nc(C)c(C)cc21)=NO[C@@H](C)c1cc(-c2c(C)cc(C)cc2C)no1,inactive
15,COC[C@@H](OC(C)=O)[C@H]1OCc2ccccc2[C@@H]1C=Cc1ccccc1,inactive
16,CC#CCC1(C(=O)OC)C(=O)NC[C@H]1c1ccccc1 (stereo not given in full),inactive
17,C=CC1=C2C=C(C3CC3)N(CCOC)C=C2C(=O)C(C)(OC(=O)c2ccco2)C1=O (stereo not given),inactive
18,CCN(CC)CC(O)CN1CCCCc2nc(C)c(C)cc21 (stereo not given),inactive
19,C=CC[C@@H]1C=C[C@H](ON=C(C)CCN2CCCCc3nc(C)c(C)cc32)[C@H](CO)O1,inactive

# Experiment: qHTS for Inhibitors of Plasmodium falciparum (HB3) proliferation (AID 504318); note: nearly all actives have a fitted effect of over 60% in size
# Details: P. falciparum HB3 in erythrocytes, SYBR Green DNA, 72 h; series mostly up to 7.21 µM
# In short: as §1
row,Structure (SMILES),Potency
1,C[C@]12O[C@@H]1[C@@H](O)C(Br)=C(CO)[C@@H]2O,inactive
2,CCCCCCCc1cc2ccccc2c2c(C(=O)OC)c(C(=O)OC)c(C(=O)OC)n12,inactive
3,C=CC1=C2C=C(C3CC3)N(Cc3ccccc3)C=C2C(=O)C(C)(OC(=O)c2ccco2)C1=O (stereo not given),inactive
4,C=CC[C@@H]1C=CC(ON=CC[C@@H]2C=C[C@@H](OC(C)=O)[C@@H](COC(C)=O)O2)[C@H](CO)O1 (stereo not given in full),inactive
5,O=C(C=Cc1ccccc1)N1CCC[C@H]1CO,inactive
6,CCCNC(=O)OC[C@H]1O[C@H](CCON=C2[C@H]3CCn4c(=O)n(-c5ccccc5)c(=O)n4[C@@H]3[C@H](O)[C@@H]3O[C@H]23)C=C[C@H]1Oc1ccc(OC)cc1,inactive
7,C[C@@H]1C[C@](C)(C(=O)c2ccc3c(c2)OCO3)C=C1c1ccc2c(c1)OCO2,inactive
8,COCCN1C(=S)NC(c2cccc(F)c2)C(C(=O)OC)=C1C (stereo not given),inactive
9,CC1(O)C(=O)C=C2C=C3CCCN3C=C2C1=O (stereo not given),inactive
10,CCC(=O)C[C@@H](NC(=O)OC)c1ccc(F)cc1,inactive
11,CC(=O)C1=CN(CCc2c[nH]c3ccccc23)C(=O)NC1c1ccccc1 (stereo not given),inactive
12,CC(CCC(=O)OC[C@H]1O[C@H](C#Cc2ccccc2)C=C[C@H]1Oc1ccc(C)cc1)=NO[C@@H](C)CN1CCCCc2nc(C)c(C)cc21,inactive
13,COC(=O)N1[C@H]2CC[C@@]3(C)C=C(C)O[C@]1(C)C3c1ccccc12,inactive
14,O=C(NN=C1C[C@@H](O)[C@H](O)[C@H]2[C@@H]3C(=O)N(C[C@@H]4CCCO4)C(=O)[C@@H]3CC[C@H]12)OCc1ccccc1,inactive
15,C=CCN1C(=O)CC[C@@]23C1=NC(C(=O)OC)=C(C(=O)OC)[C@@H]2N(CC=C)c1ccccc13,inactive
16,CC(=O)OC[C@H]1O[C@H](CCON=C(C)CCN2CCCCc3nc(C)c(C)cc32)C=C[C@H]1OC(C)=O,inactive

row,Structure (SMILES),Potency
1,C=CCC(Nc1ccc(OC)cc1)(C(=O)OCC)c1ccccc1 (stereo not given),inactive
2,C=CCN1c2ccccc2[C@]23CCC(=O)N(Cc4ccco4)C2=NC(C(=O)OC)=C(C(=O)OC)[C@H]13,inactive
3,COC(=O)N1C(C)=Cc2ccccc2C1CC(C)=O (stereo not given),inactive
4,COC(=O)CCC(=O)OC1(C)C(=O)C=C2C=C(C3CC3)N(Cc3ccco3)C=C2C1=O (stereo not given),inactive
5,COc1ccc2c(c1)[C@@]1(OCCC=C[C@@H]1C)C(=O)N2Cc1ccc(Br)cc1,inactive
6,C=CCCCN1C=C(C(=O)OCC)C(c2ccccc2)NC1=O (stereo not given),inactive
7,COC(=O)C1=C(C)N(Cc2ccccc2)C(=O)NC1c1cccc(C(F)(F)F)c1 (stereo not given),inactive
8,C#CCCOC(=O)N1C2=NC(C(=O)OC)=C(C(=O)OC)[C@@H]3Nc4ccccc4[C@]23C[C@H]1C(=O)OC,inactive
9,COC(=O)C1=C(C)C(=O)[C@]2(O)c3ccccc3N(C)[C@]12C,inactive
10,CCC(=O)OC1(C)C(=O)C=C2C=C(c3ccsc3)OC=C2C1=O (stereo not given),inactive
11,COC[C@@H](OC(C)=O)[C@H]1OCc2ccccc2[C@@H]1C=Cc1ccccc1,inactive
12,CC#CCC1(C(=O)OC)C(=O)NC[C@H]1c1ccccc1 (stereo not given in full),inactive
13,C=CC1=C2C=C(C3CC3)N(CCOC)C=C2C(=O)C(C)(OC(=O)c2ccco2)C1=O (stereo not given),inactive
14,CCN(CC)CC(O)CN1CCCCc2nc(C)c(C)cc21 (stereo not given),inactive
15,C=CC[C@@H]1C=C[C@H](ON=C(C)CCN2CCCCc3nc(C)c(C)cc32)[C@H](CO)O1,inactive
